The panel holds about 83,000 compounds, 20% with a hit somewhere; the sample as a whole holds those more often.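 Negative percent growth values reflect cell death: -40 means 40% of the cells present at the start died, and -100 means all died.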 Unmarked numbers belong to inactive results. Active and inactive are the calls of the source. How the source made its calls: active means growth percent below 10; inactive means the rest.

For 13 compounds, growth results are on record in PubChem BioAssay (NCI).

Among the test systems are SK-MEL-2 melanoma; EKVX NSCLC; SN12C renal; UO-31 renal; TK-10 renal; ACHN renal; CAKI-1 renal; A498 renal; CCRF-CEM leukemia; MOLT-4 leukemia.
Holding throughout (assay): NCI-60 one-dose screen, 48 h (100 = growth as untreated, 0 = no growth, -100 = all killed)
Common to all, as to settings: 10 µM unless noted

For `C#CCOc1cccc(-c2nc(N)nc(Nc3ccccc3SSc3ccccc3Nc3nc(N)nc(-c4cccc(OCC#C)c4)n3)n2)c1`, the growth with SK-MEL-2 melanoma was 96.3%; in the assay with EKVX NSCLC it was 37.3%; with SN12C renal, 1.17% (active); in the assay with UO-31 renal, -78.6% (active); in the assay with TK-10 renal, 134%; in the assay with ACHN renal it was -76.4% (active). In addition, the growth in the assay with CAKI-1 renal is 29.1%; in the assay with A498 renal it was 73%; with CCRF-CEM leukemia it was 30.6%; with MOLT-4 leukemia it was 44%.
As for `COc1ccc(/C=N/N=C(/c2ccccc2)c2ccc3nc(-c4ccc(Cl)cc4)[nH]c3c2)cc1`, the growth in the assay with SK-MEL-2 melanoma was 89.1%; in the assay on EKVX NSCLC, 91.9%; in the assay on SN12C renal, 85.4%; with UO-31 renal, 78.7%; with TK-10 renal it was 81.9%; with ACHN renal it was 87.5%. Besides, the growth in the assay with CAKI-1 renal was 72.4%; in the assay on A498 renal it was 59.8%; with CCRF-CEM leukemia, 68.1%; with MOLT-4 leukemia, 53.2%.
In the case of `Oc1[nH]c2ccc(Cl)cc2c1N=Nc1nc(N=Nc2c(O)[nH]c3ccc(Cl)cc23)nc(N2CCOCC2)n1`, the growth in the assay on SK-MEL-2 melanoma was 65.3%; in the assay on EKVX NSCLC it was 85.2%; in the assay on SN12C renal, 43.9%; in the assay with UO-31 renal it was 78.7%; with TK-10 renal, 118%; in the assay with ACHN renal, 74.5%. Further, the growth in the assay with CAKI-1 renal is 72%; in the assay with A498 renal, 21.6%; in the assay on CCRF-CEM leukemia, 20.3%; in the assay on MOLT-4 leukemia, 62.5%.
Regarding `CC(=O)OC[C@]12CC[C@@H](C(=O)/C=C/c3cccnc3)[C@@H]1[C@H]1CC[C@@H]3[C@@]4(C)CC[C@H](OC(C)=O)C(C)(C)[C@@H]4CC[C@@]3(C)[C@]1(C)CC2`, the growth in the assay with SK-MEL-2 melanoma is -35.9% (active); in the assay with EKVX NSCLC, 21.8%; with SN12C renal, 19%; in the assay on UO-31 renal it was 12.1%; with TK-10 renal, 38.5%; in the assay with ACHN renal, -55.5% (active). In addition, the growth is 12.2% in the assay with CAKI-1 renal, -47.7% (active) in the assay on A498 renal, 2.41% (active) in the assay with CCRF-CEM leukemia and -5.14% (active) with MOLT-4 leukemia.
For `COC(=O)CNC(=O)c1cccc(-c2cc(=O)c3c(OC)c(OC)c(OC)cc3o2)c1`, the growth in the assay on SK-MEL-2 melanoma was 105%; in the assay with EKVX NSCLC it was 102%; in the assay on SN12C renal it was 104%; in the assay on UO-31 renal it was 86.1%; in the assay with TK-10 renal it was 109%; with ACHN renal it was 98.9%. Also, the growth in the assay on CAKI-1 renal is 102%; in the assay on A498 renal it was 90.8%; with CCRF-CEM leukemia, 91.3%; with MOLT-4 leukemia, 99.5%.
For `Cc1cc(=O)[nH]c(O)c1C#N`, the growth in the assay with SK-MEL-2 melanoma is 116%; in the assay with EKVX NSCLC, 94.3%; with SN12C renal, 102%; in the assay on UO-31 renal, 84.3%; in the assay on TK-10 renal, 107%; with ACHN renal, 99.5%. The growth in the assay on CAKI-1 renal is 90.6%; in the assay with A498 renal it was 104%; with CCRF-CEM leukemia it was 99.6%; in the assay on MOLT-4 leukemia, 100%.
With `O=C1[C@@H]2Cc3c([nH]c4ccccc34)[C@@H](c3ccc(Cl)cc3)N2C(=O)CN1C1CCN(Cc2ccccc2)CC1`, the growth is 92.7% in the assay on SK-MEL-2 melanoma; 54.6% in the assay on EKVX NSCLC; 55% in the assay on SN12C renal; 30.5% in the assay with UO-31 renal; 78.9% in the assay with TK-10 renal; 51.4% in the assay with ACHN renal. The growth in the assay with CAKI-1 renal is 26.2%; with A498 renal, 76.1%; in the assay with CCRF-CEM leukemia, 20.1%; in the assay with MOLT-4 leukemia, 13.5%.
On to `Cc1[nH]c(C(=O)Nc2ccc(C(N)=O)cc2N2CCOC(C)C2)c(Cl)c1Cl` (stereo not given), for which the growth was 104% in the assay with SK-MEL-2 melanoma; 93.1% with EKVX NSCLC; 96.4% with SN12C renal; 82.6% in the assay on UO-31 renal; 100% with TK-10 renal; 88.4% in the assay on ACHN renal. The growth in the assay on CAKI-1 renal was 98.4%; in the assay on A498 renal, 72.4%; in the assay with CCRF-CEM leukemia it was 99.5%; in the assay on MOLT-4 leukemia it was 96.4%.
In the case of `CCN(CC)S(=O)(=O)c1ccc(-c2nc(C(Cl)Cl)nc3cc(C)nn23)cc1`, the growth with SK-MEL-2 melanoma is 89.4%; with EKVX NSCLC, 25.8%; with SN12C renal it was 58.6%; in the assay on UO-31 renal it was 46.4%; with TK-10 renal it was 79.4%; with ACHN renal it was 8.7% (active). In addition, the growth with CAKI-1 renal is 29.6%; with A498 renal, 74.8%; in the assay on CCRF-CEM leukemia, 48.9%; in the assay with MOLT-4 leukemia, 36.1%.
With `CC(Nc1c(C#N)cnc2ccc(-c3cncc(O)c3)cc12)c1ccccc1` (stereo not given), the growth is -43.6% (active) in the assay with SK-MEL-2 melanoma; -13.6% (active) with EKVX NSCLC; -5.67% (active) in the assay on SN12C renal; -9.46% (active) with UO-31 renal; -13.2% (active) in the assay on TK-10 renal; 3.13% (active) in the assay with ACHN renal. Besides, the growth in the assay on CAKI-1 renal was 7.08% (active); in the assay on A498 renal it was 45%; in the assay with CCRF-CEM leukemia, 10.6%; in the assay with MOLT-4 leukemia, 2.65% (active).
With `CC(=O)Nc1cc(N2CCOCC2)c2nc(NC(=O)c3[nH]c(C)c(Cl)c3Cl)sc2c1`, the growth in the assay on SK-MEL-2 melanoma is 83%; in the assay with EKVX NSCLC it was 85.1%; in the assay with SN12C renal, 49.8%; in the assay on UO-31 renal, 57.9%; in the assay with TK-10 renal it was 112%; in the assay on ACHN renal it was 49.3%. For the same compound, the growth is 93.1% in the assay with CAKI-1 renal, 95.6% in the assay with A498 renal, 74.2% in the assay on CCRF-CEM leukemia and 65% in the assay with MOLT-4 leukemia.
On to `Cc1ccc(S(=O)(=O)c2nc(-c3ccc(F)cc3)oc2S(C)(=O)=O)cc1`, for which the growth was 86.3% with SK-MEL-2 melanoma; 91.8% with EKVX NSCLC; 67.4% with SN12C renal; 54.1% in the assay with UO-31 renal; 93.1% with TK-10 renal; -91.8% (active) in the assay on ACHN renal. The growth with CAKI-1 renal is 41.8%; with A498 renal, 102%; in the assay with CCRF-CEM leukemia, -14.8% (active); with MOLT-4 leukemia, 2.92% (active).
Turning to `CC(C)NC(=O)c1cc(-c2ccc(NC(=O)Nc3ccc(F)cc3)cc2)nc2cccnc12`, the growth with SK-MEL-2 melanoma is 120%; with EKVX NSCLC, 102%; in the assay on SN12C renal, 103%; in the assay on UO-31 renal it was 92.8%; with TK-10 renal, 110%; with ACHN renal, 103%. Also, the growth is 95% with CAKI-1 renal, 107% in the assay on A498 renal, 112% with CCRF-CEM leukemia and 133% in the assay with MOLT-4 leukemia.
